Results on seven molecules are retold here after PubChem BioAssay (NCATS).

Where “and” joins values, the source holds several entries; their conditions need not be identical. Equal entries are not always repeated. Records with an inconclusive call do not appear. Calls of active or inactive are those of the source. Unless noted, the rule behind the calls is not given here.

A short description of experiment [1]: qHTS Assay for Identifying Gametocytocidal Compounds (AID 743244; active = well fitted curve in the direction sought with a large enough effect; an effect the other way counts as inactive or inconclusive;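 note: % is set by controls: 0 for no effect and ±100 for the full control effect; actives lower the fluorescent signal which means gametocytes are killed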). Particulars: P. falciparum 3D7 stage III-V gametocytes, alamarBlue, 72 h; max response: stronger effect = lower value. A digest of the protocol:
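A resazurin-based viability read-out was applied to mature P. falciparum gametocytes: 72 h compound treatment, then 24 h dye incubation, with falling fluorescence signalling gametocytocidal effect.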
(In general: qHTS replaces the single test concentration by a dilution series.)

Experiment [2] in a line: qHTS profiling for inhibitors of Plasmodium falciparum (3D7) proliferation (AID 743322).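 Note: infected erythrocytes exposed to compound for 72 h before lysis; 100% = DMSO vehicle wells and 0% = 0.29 µM artemisinin.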 Conditions: P. falciparum 3D7 proliferation; at 28.7 µM (top of the series) unless noted. The method in brief: (§1)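 Parasite DNA was quantified by SYBR Green I fluorescence (ex 485, em 535 nm) after overnight lysis in saponin/Triton buffer at room temperature. Cultures at 0.3% parasitemia and 2.5% hematocrit were first exposed to compound for 72 h at 37 C; signals were normalised to artemisinin (0.29 uM) and vehicle wells.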

A short description of experiment [3]: qHTS profiling for inhibitors of Plasmodium falciparum (DD2) proliferation (AID 743323). Particulars: lower = more inhibition; at 28.7 µM (top of the series) unless noted. The method in brief:
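Parasite proliferation measured via DNA-dye fluorescence, as uninfected erythrocytes lack DNA. Cultures at 0.3% parasitemia and 2.5% hematocrit incubated 72 h with compound; signal scaled between vehicle and 0.29 uM artemisinin wells.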

Experiment [4] in a line: qHTS profiling for inhibitors of Plasmodium falciparum (HB3) proliferation (AID 743324; active = well fitted curve in the direction sought with a large enough effect; an effect the other way counts as inactive or inconclusive;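 note: 100% = DMSO vehicle wells and 0% = artemisinin-treated control wells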). Conditions: Plasmodium falciparum HB3 blood-stage proliferation; at 28.7 µM (top of the series) unless noted. A digest of the protocol:
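SYBR Green fluorescence (485 ex/535 em) of lysed cultures, incubated overnight at room temperature in the dark, quantifies parasite DNA. Infected erythrocytes at 0.3% parasitemia and 2.5% hematocrit were exposed 72 h; values normalized to DMSO and 0.29 uM artemisinin controls.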

Experiment [5] in a line: qHTS profiling of the MIPE4 collection as inhibitors of Plasmodium falciparum (3D7) proliferation (AID 743344).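 Note: scaled between DMSO vehicle wells and 0.29 µM artemisinin as full inhibition.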 Conditions: P. falciparum 3D7 in erythrocytes, SYBR Green DNA fluorescence, 72 h; at 28.5 µM (top of the series) unless noted. The method in brief:
as §1

The nature of experiment [6]: qHTS profiling of the MIPE4 collection as inhibitors of Plasmodium falciparum (DD2) proliferation (AID 743345). Particulars: P. falciparum Dd2 in erythrocytes, SYBR Green DNA, 72 h; at 28.5 µM (top of the series) unless noted. A digest of the protocol:
as §1

Experiment [7] in a line: qHTS profiling of the MIPE4 collection as inhibitors of Plasmodium falciparum (DD2) proliferation (Rep 2) (AID 743346). Particulars: P. falciparum Dd2 in erythrocytes, SYBR Green DNA, 72 h; at 28.5 µM (top of the series) unless noted. The method in brief:
as §1

Experiment [8] is described as follows: qHTS profiling of the MIPE4 collection as inhibitors of Plasmodium falciparum (HB3) proliferation (AID 743347).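 Note: plate controls were DMSO vehicle wells for no effect and artemisinin wells for full effect.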 Particulars: P. falciparum HB3 in erythrocytes, SYBR Green DNA, 72 h; at 28.5 µM (top of the series) unless noted. The method in brief:
as §1

Experiment [9] can be described thus: High-throughput drug toxicity screening in the BPDCN cell line Gen2.2 (AID 1224824).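 Note: cells exposed to compounds for 48 h before reading.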 Particulars: Gen2.2 BPDCN cells; at 45.8 µM (top of the series) unless noted. The method in brief: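 Gen2.2 cells (500/well) in phenol red-free RPMI with 10% FBS were exposed to compounds for 48 h at 37 °C, 5% CO2. Viability was read by CellTiter-Glo luminescence and normalized to DMSO (100%) and 9.2 uM bortezomib (0%).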

A short description of experiment [10]: High-throughput drug toxicity screening in the BPDCN cell line Cal-1 (AID 1224825). Conditions: Cal-1 BPDCN cell viability, qHTS; at 45.8 µM (top of the series) unless noted. A digest of the protocol: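 Percent activity derived from CellTiter-Glo luminescence, scaling DMSO to 100% and 9.2 uM final bortezomib to 0%. BPDCN Cal-1 cells (500/well, RPMI plus 10% FBS) incubated with compounds 48 hours at 37C before reading.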

A short description of experiment [11]: qHTS assay for measurement of the activity of small molecule inhibitors on Zika virus induced Caspase-3 activity in human iPSC derived neural progenitor cells (hNPCs) (AID 1224857; active = well fitted curve in the direction sought with a large enough effect; an effect the other way counts as inactive or inconclusive; note: nearly all actives have a fitted effect of over 65% in size; note: potency is the fitted concentration of half-maximal effect). The method in brief: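 Quantitative HTS format: human iPSC neural progenitors, 1 h compound pretreatment, ZIKV 2 FFU/cell for 6 h at 37 C. Percent inhibition derived from luminescent caspase-3/7 signal between uninfected and infected controls.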

Experiment [12] in a line: qHTS assay for measurement of the activity of small molecule inhibitors on Zika virus induced Caspase-3 activity in human astrocytoma cells (AID 1224859; active = well fitted curve in the direction sought with a large enough effect; an effect the other way counts as inactive or inconclusive; note: potency is the fitted concentration of half-maximal effect). A digest of the protocol:
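Readout is luminescence from Caspase-Glo 3/7 added after a 6 h ZIKV infection (2 FFU/cell) of compound-pretreated (1 h) SNB-19 cells; data expressed as % inhibition versus uninfected and infected wells.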

Experiment [13] can be described thus: qHTS Screen of the MIPE 4.0 Collection Against Ewings Sarcoma (RDES) (AID 1259252; active = well fitted curve in the direction sought with a large enough effect; an effect the other way counts as inactive or inconclusive; note: nearly all actives have a fitted effect of over 35% in size; note: potency is the fitted concentration of half-maximal effect). A digest of the protocol: (§2)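 After a 4 h attachment period in RPMI/5% FBS, cells were pin-dosed with test compounds; DMSO served as negative and 9.2 uM bortezomib (final) as positive control. Luminescent CellTiter-Glo signal at 48 h defined viability.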
Experiment [14] is described as follows: qHTS Screen of the MIPE 4.0 Collection Against Ewings Sarcoma (TC71) (AID 1259253; active = well fitted curve in the direction sought with a large enough effect; an effect the other way counts as inactive or inconclusive; note: nearly all actives have a fitted effect of over 40% in size; note: potency is the fitted concentration of half-maximal effect). The method in brief:
as §2

Experiment [15] can be described thus: qHTS Screen of the MIPE 4.0 Collection Against Ewings Sarcoma (EW8) (AID 1259255; active = well fitted curve in the direction sought with a large enough effect; an effect the other way counts as inactive or inconclusive; note: nearly all actives have a fitted effect of over 35% in size; note: potency is the fitted concentration of half-maximal effect;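 for viability: 100% = DMSO-treated cells and 0% = medium-only wells without cells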). A digest of the protocol:
as §2

As to `CCCCCCCc1ccc(CCc2cccc(O)c2C(=O)O)cc1`, the max response in [1] is 25.6% (inactive). The remaining parasite growth % (stronger effect = lower value) in experiment [2] came to 93%. The activity, percent of control in experiment [3] came out at 88.3%. In addition, the remaining proliferation (% of control), lower = more inhibition in experiment [4] was 58.6%. This molecule gave a parasite growth, % of DMSO control in experiment [5] of 68.8%. This molecule had a parasite growth remaining, % of DMSO control (lower = more inhibition) in experiment [6] of 99.9%. Further, the parasite growth, % of control (lower = inhibition) in experiment [7] came to 66.9%. This molecule also came in with a growth, % of control in experiment [8] of 81.6%. In addition, the cell viability, % of control (lower = more cytotoxic) in experiment [9] stood at 161%. Further, the viability (% of control) in experiment [10] turned out to be 66.1%. Further, the Potency entry in experiment [11] and in experiment [12] was “inactive” each time. Also, the Potency was 18.7 µM (active) in experiment [13] and 16.6 µM (active) in experiment [14].
Turning to `CC(C)(N)C(=O)N[C@H](COCc1ccccc1)C(=O)N1CCC2(CC1)CN(S(C)(=O)=O)c1ccccc12`, in experiment [2], the remaining parasite growth % (stronger effect = lower value) worked out at 88.9%. Also, in experiment [3], the activity, percent of control was determined as 10.9%. In addition, the remaining proliferation (% of control), lower = more inhibition in [4] worked out at 1.31%. Besides, the parasite growth, % of DMSO control in experiment [5] came out at 22.8%. Moreover, in [7], the parasite growth, % of control (lower = inhibition) was 7.19%. The molecule also gave a growth, % of control in [8] of 26.2%. The cell viability, % of control (lower = more cytotoxic) in [9] worked out at 14.7%. Further, the viability (% of control) in [10] was found to be 71%. The Potency entry in experiment [11] and in experiment [12] was “inactive” throughout. The Potency was 20.9 µM (active) in [13], 29.6 µM (active) in experiment [14] and 20.9 µM (active) in experiment [15].
Turning to `Cc1cc(SCc2sc(-c3ccc(C(F)(F)F)cc3)nc2C)ccc1OCC(=O)O`, the max response in experiment [1] is 25.7% (inactive). The remaining parasite growth % (stronger effect = lower value) in experiment [2] was 106% and 98.8%. The activity, percent of control in experiment [3] was 99.9% and 82.6%. Moreover, the remaining proliferation (% of control), lower = more inhibition in experiment [4] was 77.3% and 39.3%. The parasite growth, % of DMSO control in experiment [5] worked out at 64.2%. For the same molecule, the parasite growth remaining, % of DMSO control (lower = more inhibition) in experiment [6] stood at 96.2%. Moreover, in [7], the parasite growth, % of control (lower = inhibition) stood at 50.7%. In addition, the growth, % of control in experiment [8] stood at 96.6%. Also, in experiment [9], the cell viability, % of control (lower = more cytotoxic) amounted to 101%. For the same molecule, the viability (% of control) in experiment [10] turned out to be 114%. Besides, the Potency result in [11], in experiment [12] and in experiment [13] was “inactive” throughout. Also, the Potency in experiment [14] is 16.6 µM (active).
For `COc1ccc(CC2=NN3C([C@@H](CCc4ccccc4)[C@@H](C)O)=NC(C)C3C(=O)N2)cc1OC` (some centres undefined), the max response in [1] is -6.02% (inactive). Besides, the remaining parasite growth % (stronger effect = lower value) in experiment [2] worked out at 71.5%. Moreover, the activity, percent of control in [3] was determined as 64.6%. For the same molecule, the remaining proliferation (% of control), lower = more inhibition in experiment [4] was found to be 17.1%. For the same molecule, the parasite growth, % of DMSO control in experiment [5] was 87.2%. Moreover, the parasite growth remaining, % of DMSO control (lower = more inhibition) in experiment [6] came to 99.9%. Moreover, the parasite growth, % of control (lower = inhibition) in experiment [7] stood at 46.9%. In [9], the cell viability, % of control (lower = more cytotoxic) came to 276%. Besides, in experiment [10], the viability (% of control) was 115%. Moreover, the figures for the Potency in experiment [11] and in experiment [12] were 9.35 µM (active) and 10.5 µM (active), respectively. For the same molecule, the Potency entry in [13], in [14] and in [15] was “inactive” in each case.
On to `Cc1cc([C@@H](C)Nc2ccccc2C(=O)O)c2nc(N3CCOCC3)cc(=O)n2c1`, for which the max response in experiment [1] was -4.48% (inactive). For the same molecule, in experiment [2], the remaining parasite growth % (stronger effect = lower value) came out at 50.6%. For the same molecule, in experiment [3], the activity, percent of control is 29.8%. Also, the remaining proliferation (% of control), lower = more inhibition in experiment [4] is 31.4%. For the same molecule, the parasite growth, % of DMSO control in experiment [5] was 5.01% [at 57.5 µM]. For the same molecule, the parasite growth remaining, % of DMSO control (lower = more inhibition) in [6] worked out at 16.9% [at 57.5 µM]. The parasite growth, % of control (lower = inhibition) in experiment [7] amounted to 7.39% [at 57.5 µM]. The same molecule showed a growth, % of control in experiment [8] of 3.82% [at 57.5 µM]. In addition, the cell viability, % of control (lower = more cytotoxic) in [9] turned out to be 13.7% [at 92.2 µM]. The viability (% of control) in [10] is 27.7% [at 92.2 µM]. Also, the Potency entry in [11] and in [12] was “inactive” each time. Besides, the Potency in experiment [13] was 3.03 µM (active); in [14] it was 34 µM (active); in [15], 42.9 µM (active).
As for `Cc1cc(-c2ccc(CC(=O)Nc3ccc(-c4cccnc4)cc3)cc2)ccn1`, the max response in [1] is 17.3% (inactive). Moreover, the remaining parasite growth % (stronger effect = lower value) in experiment [2] came to 75%. In experiment [3], the activity, percent of control is 88.9%. Besides, the remaining proliferation (% of control), lower = more inhibition in [4] came to 6.55%. The molecule further showed a parasite growth, % of DMSO control in [5] of 32.3%. Besides, the parasite growth remaining, % of DMSO control (lower = more inhibition) in [6] turned out to be 95.7%. In addition, the parasite growth, % of control (lower = inhibition) in experiment [7] was determined as 110%. In addition, the cell viability, % of control (lower = more cytotoxic) in experiment [9] turned out to be 255%. Also, the viability (% of control) in [10] worked out at 20.4%. The Potency entry in experiment [11] and in experiment [12] was “inactive” each time. Further, the Potency in experiment [13] is 20.9 µM (active); in [14] it was 16.6 µM (active); in experiment [15], 18.7 µM (active).
Regarding `CS(=O)(=O)c1ccc(C(=O)Nc2ccc(Cl)c(-c3ccccn3)c2)c(Cl)c1`, the max response in experiment [1] is 15% (inactive). Besides, in experiment [2], the remaining parasite growth % (stronger effect = lower value) amounted to 105%. In addition, the activity, percent of control in experiment [3] was 101%. Besides, the remaining proliferation (% of control), lower = more inhibition in [4] is 103%. In addition, in experiment [5], the parasite growth, % of DMSO control was 66.9%. Also, the parasite growth remaining, % of DMSO control (lower = more inhibition) in [6] came to 93.4%. For the same molecule, the parasite growth, % of control (lower = inhibition) in experiment [7] worked out at 97%. The molecule also came in with a growth, % of control in experiment [8] of 92.4%. Moreover, the cell viability, % of control (lower = more cytotoxic) in experiment [9] was 312%. Moreover, in experiment [10], the viability (% of control) worked out at 65.3%. For the same molecule, the Potency result in experiment [11], in experiment [12], in experiment [13], in [14] and in [15] was “inactive” throughout.
